The whole screen tested about 96,000 compounds, of which about 20,000 (21%) were called active.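 Rule for the calls: active = CYP2C19 inhibition above a set limit at 5 µM in the primary screen (cut at about 50% in these data); inactive = the rest.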 Only a sample is shown.

The assay deals with Cytochrome P450 2C19 (Homo sapiens) (UniProt P33261). Description: blockers of cytochrome P450 2C19 activity – biochemical, luminescence, ADME assay, primary screen (AID 778).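 Note: plate controls were negative control wells for no effect and 2.5 mM tranylcypromine positive control for full effect.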 As to conditions: CYP2C19 Supersomes, luciferin-H EGE luminescence, 30 min; at 5 µM; hits give high values.
Sequence of Cytochrome P450 2C19 (Homo sapiens) (P33261 whole entry, looked up): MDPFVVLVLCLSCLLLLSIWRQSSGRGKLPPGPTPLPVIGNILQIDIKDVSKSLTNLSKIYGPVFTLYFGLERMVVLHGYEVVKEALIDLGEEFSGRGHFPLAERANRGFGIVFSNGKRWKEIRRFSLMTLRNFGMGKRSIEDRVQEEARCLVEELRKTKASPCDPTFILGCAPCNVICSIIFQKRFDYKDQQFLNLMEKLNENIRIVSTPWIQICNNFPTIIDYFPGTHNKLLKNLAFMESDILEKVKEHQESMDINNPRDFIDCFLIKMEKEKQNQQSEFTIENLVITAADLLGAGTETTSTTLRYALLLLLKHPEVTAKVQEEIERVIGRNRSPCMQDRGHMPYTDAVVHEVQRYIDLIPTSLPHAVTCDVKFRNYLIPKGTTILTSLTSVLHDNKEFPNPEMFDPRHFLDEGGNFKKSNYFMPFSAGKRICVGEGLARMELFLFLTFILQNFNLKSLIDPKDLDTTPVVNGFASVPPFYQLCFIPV
What is called inhibition is the change of the read-out against control, counted positive when it falls. For the compound `O=C(CNC(=O)c1ccco1)OCC(=O)c1ccccc1`, the inhibition was 17.9% (inactive).

Turning to `CC(C)NC(=O)NC(=O)COC(=O)c1ccc(NC(=O)CC#N)cc1`, the inhibition was 0.7% (inactive). In the case of `O=C(c1ccccc1Oc1ccccc1)N1CCN(c2ccc(F)cc2)CC1`, the inhibition is 87.1% (active). Turning to `COc1ccccc1N1CCN(C(=O)c2c(-c3c(Cl)cccc3Cl)noc2C)CC1`, the inhibition was 78.9% (active). The same measure for `Cc1ccc(C(=O)c2c(NC(=O)c3ccncc3)sc3c2CCCC3)cc1`: 28.7% (inactive); for `Cn1c2c(c(=O)n(C)c1=O)C(c1cccc([N+](=O)[O-])c1)Nc1ccccc1O2` (stereo not drawn): 18.9% (inactive); for `CCN(CC)S(=O)(=O)c1ccc2nc(CSc3nnnn3-c3ccc(O)cc3)[nH]c2c1`: 66.1% (active). In the case of `CCNc1nc(N)nc(-c2cc(Cl)ccc2OC)n1`, the inhibition was 24.4% (inactive). For the compound `CCCSc1nsc(N)n1`, the inhibition is 15.5% (inactive). With `OC(c1ccccc1)c1nccn1Cc1ccccc1` (stereo not drawn), the inhibition is 81.9% (active). Consider `c1ccc(Nc2nc(-c3ccncc3)cs2)nc1`, for which the inhibition is 98.6% (active). The same measure for `Cc1ccc(S(=O)(=O)N2CCOCC2)cc1C(=O)NCc1ccc(F)cc1`: 15.3% (inactive).

`Cc1ccc(CNC(=O)C2CCCN(S(C)(=O)=O)C2)cc1` (stereo not drawn): the inhibition was 26.6% (inactive).

As to `COc1cccc(OCC(O)CN2CCN(CCO)CC2)c1` (stereo not drawn), the inhibition was -11.7% (inactive). For the compound `O=[N+]([O-])c1ccccc1/C=N/n1c(COc2ccccc2)n[nH]c1=S`, the inhibition is 8.1% (inactive).

With `O=C(CN(c1ccccc1)S(=O)(=O)c1ccc(Cl)cc1)Nc1ccccc1C(=O)N1CCCC1`, the inhibition was 86.7% (active). In the case of `CCCCC(=O)Nc1ccc2c(c1)C(=O)NC2=O`, the inhibition is -10.8% (inactive).

As for `O=C(Nc1ccc2c(c1)nc1n2CCCCC1)c1cc(S(=O)(=O)N2CCOCC2)ccc1Cl`, the inhibition is 25.7% (inactive). As for `CC(Oc1ccc(Cl)cc1)C(=O)Nc1ncccn1` (stereo not drawn), the inhibition is 30% (inactive). For the compound `CON(C)S(=O)(=O)c1ccc2c(c1)NC(=O)C1CCCN21` (stereo not drawn), the inhibition is 4.3% (inactive). Regarding `c1csc(-c2cn3c(n2)SCC3)c1`, the inhibition is -13.7% (inactive). Turning to `COc1ccc(-c2nc3n(c2Br)CCC3)cc1`, the inhibition is 32.9% (inactive). Regarding `Cc1ccc2cc3cc(C(=O)N4CCCCCC4)oc3nc2c1`, the inhibition is 19.1% (inactive).

As for `CC1CCN(C(=O)Cn2cc(C(=O)c3ccco3)c3ccccc32)CC1`, the inhibition was 17.1% (inactive). As for `Cc1cc(C)n2nc(C(=O)Oc3ccc4c(c3)OCO4)nc2n1`, the inhibition was -10.7% (inactive). As to `Cc1ccc(S(=O)(=O)c2ccc(Oc3ccccc3)cc2)cc1`, the inhibition is -11.2% (inactive). As to `O=[N+]([O-])c1c(NCCO)cc(Sc2nc3ccccc3s2)c2nonc12`, the inhibition was 28.1% (inactive).

Consider `COc1cc(C2C(C(=O)c3ccc(C)o3)=C(O)C(=O)N2Cc2cccnc2)ccc1O` (stereo not drawn), for which the inhibition was -12.6% (inactive).

On to `Cc1csc(NC(=O)C2CCCN2C(=O)OCC(C)C)n1` (stereo not drawn), for which the inhibition is 29.2% (inactive). In the case of `Cc1ccc(CNC(=O)CN2CCN(Cc3ccc(Cl)cc3)C2=O)cc1`, the inhibition was 15.1% (inactive). In the case of `O=C1c2ccccc2C(=O)c2c1cccc2N1CCN(Cc2ccccc2)CC1`, the inhibition was 13.4% (inactive). Next, `CCOCCN(C=O)c1cccc(OC)c1`: 26.6% (inactive); `O=S(=O)(NCc1cccnc1)c1ccc(Br)s1`: 60.4% (active); `O=C(Nc1ccc(Cl)c(Cl)c1)N1CC=C(c2ccccc2)CC1`: 28.4% (inactive). With `COc1cccc(N2CCN(C(=O)C3CCCN(S(=O)(=O)c4cnc[nH]4)C3)CC2)c1` (stereo not drawn), the inhibition is 25.3% (inactive).

In the case of `Cc1cccc(NC(=O)COc2ccc(Br)cc2C)n1`, the inhibition is 5% (inactive). Regarding `CCC(=O)NC(=Nc1nc2ccccc2s1)NC(=O)CC`, the inhibition was -0.9% (inactive). As to `CN1CCN(S(=O)(=O)c2ccc(N3CCN(S(=O)(=O)c4cccs4)CC3)nc2)CC1`, the inhibition was -25.5% (inactive). For the compound `CCCCCCC(=O)Nc1nc(C)c(-c2csc(Nc3cccc(OC)c3)n2)s1`, the inhibition was -4.8% (inactive). For `O=C(CSc1nc2ccccc2[nH]1)c1cccs1`, the inhibition is 42.5% (inactive). Take `CC(C)OCCCNc1nc2c(c(=O)n(Cc3ccccc3F)c(=O)n2C)n1C`: the inhibition is 42.7% (inactive). With `O=C(C(Cc1ccccc1)n1cccc1)N1CCN(C2CCCCC2)CC1` (stereo not drawn), the inhibition was 98.1% (active). Next, `CCC(=O)N(Cc1cc2cc(OC)ccc2[nH]c1=O)c1ccccc1C`: 21.8% (inactive). As for `CCSc1nnc(-c2cc3c(s2)-c2ccccc2CC3)o1`, the inhibition is -5.2% (inactive). Regarding `COc1ccc(C(=O)Nc2ccc(S(=O)(=O)NC(C)C)cc2)cc1`, the inhibition was 42.9% (inactive). On to `O=C(N/N=C/c1ccsc1)c1cc(O)cc(O)c1`, for which the inhibition was 7% (inactive). The same measure for `CCCn1c(C(Cc2ccccc2)NC(=O)COC)nc2ccccc21` (stereo not drawn): 90.2% (active); for `Cc1ccc(-c2c3c(=O)n(C)c(=O)n(C)c3cn2-n2cnnc2)cc1`: -18.4% (inactive); for `Cc1cc(Cl)ccc1N1C(=O)CC(SCCC(=O)O)C1=O` (stereo not drawn): 7.1% (inactive). Regarding `c1ccc2cc(OCCN3CCCC3)ccc2c1`, the inhibition was 4.2% (inactive).

For `Clc1ccccc1CSc1nnc(-c2ccco2)c(-c2ccco2)n1`, the inhibition is 31.1% (inactive). Turning to `COc1ccc(/C=C(\NC(=O)c2ccc(OC)c(OC)c2)C(=O)NCCc2c[nH]c3ccccc23)cc1`, the inhibition is 35.2% (inactive).

Consider `COc1cc2cc(CN(CCN3CCCC3)C(=O)Nc3ccccc3Cl)c(=O)[nH]c2cc1OC`, for which the inhibition is 7.9% (inactive). As to `O=[N+]([O-])c1ccc(N2CCN(S(=O)(=O)c3ccc4ccccc4c3)CC2)cc1NCc1ccco1`, the inhibition is 19.1% (inactive). Regarding `CCOC(=O)CSc1nc2c(c(=O)n(C)c(=O)n2C)n1Cc1ccccc1F`, the inhibition was 63.1% (active). For the compound `CNC(=O)c1nnn(-c2ccccc2)c1C(=O)NC`, the inhibition is -4% (inactive). As to `COc1ccc(S(=O)(=O)N(CCCN2CCCC2=O)Cc2cc3c(C)ccc(C)c3[nH]c2=O)cc1`, the inhibition is 38.4% (inactive). Consider `CCOc1cccc(-c2nnc3sc(COc4ccc(OC)cc4)nn23)c1`, for which the inhibition is 19.8% (inactive). Next, `CN(C)c1ccc(CNC2C3CC4CC(C3)CC2C4)cc1` (stereo not drawn): 75.5% (active); `CC(C)c1cc(C(=O)O)on1`: -10.8% (inactive). Take `COc1ccc(-c2csc(N3CCN(Cc4ccc5c(c4)OCO5)CC3)n2)cc1`: the inhibition was -20.9% (inactive). The same measure for `COc1ccc(C(=O)Nc2ccc(S(=O)(=O)Nc3onc(C)c3C)cc2)cc1OC`: 15.5% (inactive).

With `Cc1ccc(C(C)C)c(OCc2nnc(SCC(=O)Nc3nccs3)n2C)c1`, the inhibition is 17% (inactive).

For the origin of these results see PubChem BioAssay AID778 (Sanford-Burnham Center for Chemical Genomics, 2007).
